The nature of assay [1]: OV-KATE Cancer Cell Toxicity qHTS against the NCATS CANVASS Library (AID 1347345). The gist of the method:
(§1)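 1000 cells/well; 4 h settle; 11-pnt titration; 72 h, 37 degrees C, 5% CO2; CellTiter-Glo, 15min RT; luminescence read.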

Assay [2] is described as follows: HPAF-II Cancer Cell Toxicity qHTS against the NCATS CANVASS Library (AID 1347346). Note: nearly all actives have a fitted effect of over 55% in size. Note: potency is the fitted concentration of half-maximal effect. The gist of the method:
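Cytotoxicity in HPAF-II pancreatic cancer cells: 72 h treatment across 11 concentrations, ATP-based CellTiter-Glo luminescence endpoint.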

The nature of assay [3]: UWB1.289 Cancer Cell Toxicity qHTS against the NCATS CANVASS Library (AID 1347347). Note: nearly all actives have a fitted effect of over 60% in size. Note: potency is the fitted concentration of half-maximal effect. The gist of the method: as §1
A short description of assay [4]: OV-SAHO Cancer Cell Toxicity qHTS against the NCATS CANVASS Library (AID 1347348). Note: nearly all actives have a fitted effect of over 55% in size. Note: potency is the fitted concentration of half-maximal effect. The essentials:
as §1

Assay [5] can be described thus: SW1088 Cancer Cell Toxicity qHTS against the NCATS CANVASS Library (AID 1347350). Note: nearly all actives have a fitted effect of over 75% in size. Note: potency is the fitted concentration of half-maximal effect. The gist of the method:
as §1

The nature of assay [6]: U-118MG Cancer Cell Toxicity qHTS against the NCATS CANVASS Library (AID 1347351). Note: potency is the fitted concentration of half-maximal effect. The essentials: as §1
Assay [7] is described as follows: COV-362 Cancer Cell Toxicity qHTS against the NCATS CANVASS Library (AID 1347352). Note: series mostly up to about 38 µM. The gist of the method: (§2)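 qHTS cytotoxicity: compounds tested in 11 concentrations on 1000 seeded cells per well over 72 h; bortezomib served as control; signal from CellTiter-Glo luminescence.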
Assay [8] in a line: UWB1.289-WTBRCA1 Cancer Cell Toxicity qHTS against the NCATS CANVASS Library (AID 1347354). Note: potency is the fitted concentration of half-maximal effect. The essentials: as §2
A short description of assay [9]: HPAF-II 12hr Apoptosis Induction qHTS against the NCATS CANVASS Library (AID 1347358). The gist of the method:
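Apoptosis in HPAF-II pancreatic cancer cells is scored as caspase 3/7 luminescence following a 12-hour exposure to an 11-point compound series.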

A short description of assay [10]: HEK293 12hr Apoptosis Induction qHTS against the NCATS CANVASS Library (AID 1347361). The essentials: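 HEK293 cells (500/well, DMEM + 10% FBS) were exposed to natural products across an 11-point series for 12 hours at 37 degrees C. Caspase-3/7 activity was then measured with DEVD luciferase luminescence after 15 min at room temperature.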
Assay [11] in a line: KB-8-5-11 Cancer Cell Toxicity qHTS against the NCATS CANVASS Library (AID 1347364). Note: nearly all actives have a fitted effect of over 75% in size. Note: potency is the fitted concentration of half-maximal effect. The essentials: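 Natural products were titrated in 11 points onto KB-8-5-11 cells, 500 per well, and cytotoxicity was scored from CellTiter-Glo luminescence after 72 hr culture.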
Assay [12] in a line: qHTS for Hypoxia signaling pathway (HIF-1) agonists against the NCATS CANVASS Library (AID 1347375). The essentials:
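Inducers of HIF-1 signaling were detected in ME-180 cells bearing an HRE-driven beta-lactamase reporter after 17 h compound exposure. Activity came from CCF4-AM FRET emission ratio (460/530 nm) in qHTS format.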

Assay [13] is described as follows: qHTS assay for small molecule disruptors of mitochondrial membrane potential screened against the NCATS CANVASS Library (AID 1347389). Note: nearly all actives have a fitted effect of over 60% in size. Note: potency is the fitted concentration of half-maximal effect. The gist of the method: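 Compounds tested in 11-point qHTS series on HepG2 cells for 1 hr; membrane-potential dye added for 30 min at 37C. Lower red-to-green ratio indicates loss of potential.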
Assay [14] in a line: Secretion counterscreen for inhibitors of the SERCaMP assay screened against the NCATS CANVASS Library (AID 1347390).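 Note: light from luciferase secreted into medium read as a measure of general secretion.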 Note: potency is the fitted concentration of half-maximal effect. The gist of the method:
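Counterscreen for secretory-pathway interference: after 4 h attachment, SH-SY5Y-GLuc cells were exposed 20 hours to compounds (final 0.001 - 77 uM), then coelenterazine added and GLuc luminescence recorded; Brefeldin A served as control.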

A short description of assay [15]: qHTS for activators of Nrf2/ARE signaling pathway screened against the NCATS CANVASS Library (AID 1347391). Note: nearly all actives have a fitted effect of over 60% in size. Note: potency is the fitted concentration of half-maximal effect. The gist of the method:
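Cells carrying an ARE-driven beta-lactamase reporter (HepG2 background) are dosed for 16 h, then stained with CCF4. Cell viability in the same wells is measured by CellTiter-Glo luminescence.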

Assay [16] in a line: qHTS for inhibitors of ER calcium dysfunction: SERCaMP assay screened against the NCATS CANVASS Library (AID 1347393). Note: nearly all actives have a fitted effect of over 40% in size. Note: potency is the fitted concentration of half-maximal effect. The essentials: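 qHTS in SH-SY5Y reporter cells: 16 h compound pretreatment, 4 h thapsigargin, then secreted Gaussia luciferase measured by luminescence.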
A short description of assay [17]: qHTS for inhibitors of Wild type Zika virus screened against the NCATS CANVASS Library (AID 1347396).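 Note: ATP luminescence of surviving cells so rescue from viral cell killing; series mostly up to about 46 µM.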 The gist of the method: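 Vero 766 cells, 1000/well, o/n attach; cpds pin-transferred (11-pt qHTS); WT Zika added; 72 h, 37C, 5% CO2; CellTiter Glo lumi. Uninfected + vehicle = 100% inhibition.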
Assay [18] is described as follows: Redox Reaction Profiling qHTS: Assay Interference Panel against the NCATS CANVASS Library (AID 1347401). The gist of the method: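 Resazurin (5 uM) conversion to resorufin measured with 200 uM DTT in 50 mM HEPES pH 7.3, 50 mM NaCl. Compounds tested in 11-point qHTS series. Fluorescence (ex 525/em 598 nm) read before and after 15 min dark incubation.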
The nature of assay [19]: qHTS for Antimalaria activity screened against the NCATS CANVASS Library (AID 1347380). Note: nearly all actives have a fitted effect of over 40% in size. Note: potency is the fitted concentration of half-maximal effect. The essentials:
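Growth inhibition of asexual erythrocytic P. falciparum Dd2 was quantified by SYBR Green DNA staining. Cultures grew 72 h with compound (11-point series) in hypoxic gas at 37C; lysis and staining lasted 18 h.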

The nature of assay [20]: qHTS for activators of dead-cell proteases activity screened against the NCATS CANVASS Library (AID 1347392).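 Note: luminescence from protease leaking out of membrane-damaged cells cleaving impermeant substrate; rising signal means more cytotoxicity.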 The essentials: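 HepG2 cells (2000/well) attached 18 h at 37C, then exposed 5 h to compounds (11-point qHTS). Dead-cell protease activity read as luminescence from cell-impermeant AAF-aminoluciferin substrate after 15 min at room temperature.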

Records with an inconclusive call do not appear. Active and inactive are the calls of the source. Calls come from the whole dose curve; as a rule, active = well fitted curve in the direction sought with a large enough effect; inconclusive = small, poorly fitted or top-dose-only effect, or another doubt; inactive = no such curve, though single readings can be large; an effect the other way counts as inactive or inconclusive. Peptide text beside a SMILES is read from it. * marks the point of attachment. Hexanoyl = CCCCCC(=O)*

`CO[C@@H](C[C@@H](C)[C@@H](O)/C=C/C=C/CNC(=O)C(C)(C)[C@H](O)\C(C)=C/C=C\C=C\Cc1cnco1)[C@]1(O)[C@@H](C)C(=O)N(C)[C@@]12COC2=O`: the Potency entry in [1], in [2], in assay [3], in assay [4], in assay [5] and in assay [6] was “inactive” throughout. In addition, the Potency result in assay [7], in assay [8], in [9], in assay [11], in assay [13] and in assay [14] was “inactive” in each case. The Potency result in [15], in [16] and in [18] was “inactive” throughout. For the same molecule, the molecule was classed as inactive in assay [10], in assay [12] and in assay [17].
Turning to `CN1CC[C@]23c4ccccc4N[C@H]1[C@]21CCN(C)[C@H]3Nc2ccccc21`, the Potency result in [1], in [2], in assay [3], in [4], in [5] and in assay [6] was “inactive” each time. The Potency result in assay [7], in [8], in [11], in assay [19], in [13] and in [14] was “inactive” throughout. The Potency result in assay [15], in assay [20], in assay [16] and in [18] was “inactive” in each case. The outcome in [10] and in [17] was inactive.
Turning to `COC(=O)c1cc2cc3c(c(O)c2c(=O)o1)OC1(CC3)CC2=C(O1)C(=O)c1c(O)c(OC)cc(OC)c1C2=O` (stereo unspecified), the Potency is 18.8 µM (active) in [2], 13.3 µM (active) in assay [5], 3.31 µM (active) in assay [13] and 10.5 µM (active) in assay [15]. In addition, the Potency entry in assay [6], in assay [9], in assay [19] and in assay [16] was “inactive” each time. For the same molecule, the molecule was classed as inactive in assay [10].
`CC1=C2CC[C@]3(C)[C@H](CC=C4[C@@H]5CC(C)(C)CC[C@@H]5C(=O)[C@H](O)[C@]43C)[C@@]2(C)C=C(O)C1=O`: the Potency entry in assay [3], in [8], in assay [9] and in assay [14] was “inactive” throughout. For the same molecule, the outcome in assay [12] and in [17] was inactive. Besides, the Potency in assay [16] was 12.2 µM (active).
For `C[C@@H]1CC[C@]2(C(=O)O)CC[C@]3(C)C(=C2[C@H]1C)CC[C@@H]1[C@@]2(C)CC[C@H](O)C(C)(C)[C@@H]2CC[C@]13C`, the Potency in assay [4] is 11.8 µM (active); in assay [5], 23.7 µM (active). The Potency entry in assay [9], in [11], in assay [13], in [14], in [15] and in [20] was “inactive” throughout. The Potency entry in assay [16] and in assay [18] was “inactive” throughout. In addition, the molecule was classed as inactive in assay [10] and in assay [17].
Turning to `C=C1[C@@]2(C)CC3C4(C)CCC(O)C(C)(C)C4CCC3(C)[C@]1(C(=O)OC)C(=O)C(C)(O)C2=O` (stereo partly specified), the Potency result in assay [1], in assay [2], in [3], in assay [4], in assay [5] and in [6] was “inactive” each time. The Potency entry in assay [7], in [8], in [11], in assay [19], in assay [13] and in assay [15] was “inactive” in each case. For the same molecule, the Potency result in assay [20] and in assay [18] was “inactive” throughout. Moreover, the call in assay [10] and in assay [17] was inactive. The Potency in [16] was 8.6 µM (active).
As for `CCCCCC(=O)N[C@@H](CC(C)C)C(=O)N[C@H](C=O)CCC(=O)O` (Hexanoyl-Leu-Glu-aldehyde), the Potency result in [1], in assay [2], in [3], in [4], in assay [5] and in [6] was “inactive” each time. The Potency entry in assay [7], in assay [8], in [11], in [13], in assay [14] and in [15] was “inactive” in each case. In addition, the Potency entry in assay [16] is “inactive”. The outcome in assay [10], in [12] and in assay [17] was inactive.
As for `C/C=C1/CN2C3CC1C1C=CC(=O)N4c5ccccc5[C@@]3(C[C@@H]2C2=C[C@H]3C5CC6N(CC[C@@]67c6ccccc6N(C2=O)[C@@H]37)C/C5=C/C)[C@H]14` (stereo partly specified), the Potency was 5.95 µM (active) in [2]; 9.41 µM (active) in assay [3]; 13.3 µM (active) in assay [5]; 11.9 µM (active) in [6]; 16.7 µM (active) in assay [8]; 9.35 µM (active) in [11]. Besides, the Potency was 1.06 µM (active) in assay [19], 34.3 µM (active) in assay [14], 3.31 µM (active) in [15] and 0.216 µM (active) in [16]. For the same molecule, the molecule was called inactive in assay [12]. Also, the Potency result in [18] is “inactive”.
Consider `COC(=O)C1=C[C@]23C[C@@H](C)CC[C@@H]2[C@@]2(C)CC[C@@H](C(C)C)[C@@](O)(O3)[C@@H]12`, for which the Potency in [2] was 18.8 µM (active); in assay [11], 18.7 µM (active); in assay [16], 34.3 µM (active). Besides, the Potency result in assay [6], in assay [9], in assay [13], in assay [14] and in assay [20] was “inactive” in each case. Further, in assay [12], the outcome was inactive.
Turning to `CCC(=O)N[C@@H](C[C@H](C)C(Cl)(Cl)Cl)C(=O)N1C(=O)C=C(OC)[C@@H]1C[C@H](C)CCl`, the Potency in assay [2] and in assay [5] was 16.8 µM (active) throughout. Also, the result in assay [10] and in assay [17] was inactive. The Potency entry in [11], in assay [19], in [14], in [15] and in assay [18] was “inactive” throughout.
As for `C/C(=C\[C@H](C)C(=O)C[C@H](O)CC1CC(=O)NC(=O)C1)[C@@H]1OC(=O)CCCC/C=C/C[C@@H](O)[C@@H]1C`, the Potency result in [5], in assay [9], in [11], in assay [13], in assay [20] and in assay [16] was “inactive” each time. Further, in [18], the Potency entry was “inactive”. Also, the result in [10] and in [17] was inactive. Besides, the Potency in assay [19] was 4.72 µM (active); in [14], 12.2 µM (active).
Consider `CC[C@H](O)CCCCC[C@@H]1NC(=O)[C@H]2CCCCN2C(=O)[C@H]([C@H](C)CC)NC(=O)[C@H](Cc2cn(OC)c3ccccc23)NC1=O`, for which the Potency in assay [2] is 3.75 µM (active); in assay [6] it was 13.3 µM (active); in assay [19] it was 1.49 µM (active). For the same molecule, the Potency entry in assay [8], in assay [11], in assay [14], in assay [15], in assay [16] and in assay [18] was “inactive” each time.
In the case of `CO[C@H]1/C=C/CCCCC(=O)O[C@@H](/C(C)=C/[C@H](C)C(=O)C[C@H](O)CC2CC(=O)NC(=O)C2)[C@@H](C)C1`, the Potency result in assay [5], in assay [11], in [13] and in [16] was “inactive” each time. In addition, the outcome in assay [10] and in [17] was inactive. For the same molecule, the Potency in [19] was 9.41 µM (active); in assay [14], 17.2 µM (active); in assay [15], 16.6 µM (active).

The values above are taken from PubChem BioAssay (NCATS).
